This note sets out measurements from PubChem BioAssay (NCATS).

Results filed as inconclusive are left out. The source made the active and inactive calls. The call rests on the fitted dose curve.

For this experiment, the target named is Peroxisome proliferator-activated receptor delta (Homo sapiens) (UniProt Q03181). Put plainly: qHTS assay for small molecule agonists of peroxisome proliferator-activated receptor delta signaling (AID 588534). The conditions noted are these: HEK293T PPARdelta-UAS-bla, beta-lactamase ratio, 18 h; series mostly up to 76.7 µM. The method, boiled down: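 Titration series tested in agonist mode on beta-lactamase reporter cells; 18 hrs at 37 C after a 5 hr pre-incubation. Readout: CCF4 fluorescence, 2 hrs RT. Hill equation gives EC50 and maximal response.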
Peroxisome proliferator-activated receptor delta (Homo sapiens), sequence (Q03181 whole entry, looked up): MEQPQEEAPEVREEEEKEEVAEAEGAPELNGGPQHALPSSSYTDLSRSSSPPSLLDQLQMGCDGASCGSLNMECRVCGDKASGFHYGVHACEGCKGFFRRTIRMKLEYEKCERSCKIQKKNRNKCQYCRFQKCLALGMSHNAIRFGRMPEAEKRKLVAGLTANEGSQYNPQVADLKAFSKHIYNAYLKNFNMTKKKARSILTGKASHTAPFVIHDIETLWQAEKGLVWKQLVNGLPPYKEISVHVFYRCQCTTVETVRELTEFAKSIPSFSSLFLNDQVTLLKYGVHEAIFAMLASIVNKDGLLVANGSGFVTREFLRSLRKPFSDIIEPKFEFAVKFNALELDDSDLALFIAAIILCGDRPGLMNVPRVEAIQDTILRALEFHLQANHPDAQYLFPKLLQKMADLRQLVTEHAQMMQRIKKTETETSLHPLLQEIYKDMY
Background: Quantitative high-throughput screening tests each substance at several concentrations.
In the case of `O=c1oc(=O)c2cc3c(=O)oc(=O)c3cc12`, the result was inactive.

`CCSC(=O)N(CC(C)C)CC(C)C`: the outcome was inactive. On to `CCN(Cc1ccccc1)c1ccccc1`, for which the outcome was inactive. As to `Nc1ccc(Cl)cc1[N+](=O)[O-]`, the outcome was inactive. For the compound `ClCCl`, the outcome was inactive. Consider `CCOC(=O)C1OC1c1ccccc1` (centres undefined), for which the outcome was inactive. On to `CC(COc1ccc(C(C)(C)C)cc1)OS(=O)OCCCl` (centres undefined), for which the result was inactive. Regarding `CC(=O)c1nccs1`, the outcome was inactive. In the case of `Clc1nc(Cl)c(Cl)c(Cl)c1Cl`, the outcome was inactive. Consider `O=C1CCCC/C=C/CCCCCCCCCO1`, for which the result was inactive. On to `O=[N+]([O-])C(CO)(CO)CO`, for which the outcome was inactive. As for `Cc1ccccc1OCC1CO1` (centres undefined), the outcome was inactive. Regarding `C1CCCNCC1`, the outcome was inactive. Regarding `COCCOC(=O)c1ccccc1C(=O)OCCOC`, the result was inactive. Turning to `Clc1cc(Cl)cc(Cl)c1`, the result was inactive. With `CCC(C)(C)OC`, the result was inactive. Take `CCNC(=S)NCC`: the outcome was inactive. As to `O=C1C=CCCC1`, the outcome was inactive.

On to `OCCNCCO`, for which the outcome was inactive. Consider `O=C1CCCCC1`, for which the result was inactive. As to `CCOCCOCCOCC`, the outcome was inactive. Regarding `O=C(c1ccc(Cl)cc1)c1ccc(Cl)cc1`, the outcome was inactive.

In the case of `CCCCCCCC/C=C\CCCCCCCC(=O)OC[C@@H](O)[C@H]1OC[C@H](O)[C@H]1O`, the result was inactive. Regarding `O=C(Cl)c1cc(Cl)cc(Cl)c1`, the result was inactive. `CCCCC(CC)COC(=O)/C=C\C(=O)OCC(CC)CCCC` (centres undefined): the result was inactive. In the case of `Cc1cc(Nc2ccc(O)cc2)ccc1N`, the result was inactive. For the compound `Cc1cscn1`, the result was inactive. As for `CC(C)C(=O)OCC(C)(C)C(O)C(C)C` (centres undefined), the outcome was inactive. Turning to `C[Si](C)(C)Cl`, the outcome was inactive.

In the case of `C/C=C(/C)C#N`, the outcome was inactive. Take `CC(C)Nc1ccccc1`: the result was inactive. As to `O=C(O)c1cc(Cl)cc(Cl)c1`, the result was inactive. Then `CCOC(C)=O`, with “inactive”.

With `Oc1ccc2cc(SSc3ccc4cc(O)ccc4c3)ccc2c1`, the outcome was inactive.

For `Clc1cc(Cl)c(Cl)cc1Cl`, the result was inactive.

`CC1(C)CC(N)CC(C)(CN)C1` (centres undefined): the result was inactive. Take `Cc1ccc(S(=O)(=O)Oc2ccc(N=Nc3ccc(-c4ccc(N=Nc5c(O)ccc6cc(S(=O)(=O)O)cc(S(=O)(=O)O)c56)c(C)c4)cc3C)cc2)cc1`: the outcome was inactive. Consider `CSc1ccc(C=O)cc1`, for which the outcome was inactive. `CCC1CO1` (centres undefined): the result was inactive.
